# A number with no mark means an inactive call. The rule behind the calls is not given here.
# Target: L-lactate dehydrogenase (Plasmodium falciparum (isolate CDC / Honduras)) (UniProt Q27743)
# Assay: PfLDH activity inhibition – cell lysate, 3D7 strain, counter-screen for P. falciparum growth inhibition project (AID 2304);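 note: 0% = vehicle and 100% = reference inhibitor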
# Settings: P. falciparum 3D7 crude extract, LDH APAD/NBT absorbance; at 2 µM; stronger effect = higher value
# Sequence of L-lactate dehydrogenase (Plasmodium falciparum (isolate CDC / Honduras)) (Q27743 whole entry, looked up): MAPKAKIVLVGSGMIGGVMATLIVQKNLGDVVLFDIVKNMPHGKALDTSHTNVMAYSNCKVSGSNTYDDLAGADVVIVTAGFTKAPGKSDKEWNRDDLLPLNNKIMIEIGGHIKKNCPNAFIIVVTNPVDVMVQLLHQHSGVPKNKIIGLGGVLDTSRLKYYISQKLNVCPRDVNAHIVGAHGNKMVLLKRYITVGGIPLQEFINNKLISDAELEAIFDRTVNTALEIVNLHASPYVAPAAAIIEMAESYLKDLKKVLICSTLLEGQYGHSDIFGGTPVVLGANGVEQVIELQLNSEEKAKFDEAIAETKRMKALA
row,SMILES,inhibition
1,CN(CCCCCN1CCC(NC(=O)Nc2ccc(C(F)(F)F)cc2)C1)C(=O)/C=C/c1ccc(Cl)c(Cl)c1 (stereo not given),-3%
2,O=[N+]([O-])c1cccc(CNCC2CCN(Cc3ccc4ccccc4c3)CC2)c1,4%
3,CCCCCCN1CCC(CNCc2cccc([N+](=O)[O-])c2)CC1,-1%
4,COc1ccc(-c2nonc2NC(=O)c2ccc(OC(C)C)cc2)cc1OC,-3%
5,CN1CCN(CC(O)CNC(=O)Nc2ccc(Cl)cc2)CC1 (stereo not given),-3%
6,CCN(CC)S(=O)(=O)n1ncc2c3c(N)nc(N)nc3ccc21,3%
7,CCNc1cc(C(=O)N[C@@H](Cc2ccccc2)[C@H](O)CNC23CC4CC(CC(C4)C2)C3)cc(N2CCCCS2(=O)=O)c1,-2%
8,Cn1cncc1-c1ccc2ncnc(Nc3ccc4c(cnn4Cc4ccccc4)c3)c2c1,-3%
9,CNC(=O)c1cc(NCCCNCc2ccc(Cl)c(C(F)(F)F)c2)nc2ccccc12,-1%
10,O=C(N[C@@H](Cc1ccccc1)C(=O)NCCN1CCCCC1)c1ccc(O)c(-c2cccc(C(F)(F)F)c2)c1,7%
11,CN(C)CCNCc1ccc(-c2cccc(-c3nc4ccccc4[nH]3)c2)cc1,6%
12,Cc1cc(N[C@@H](Cc2ccccc2)C(=O)Nc2ccccc2)nc(NCCc2ccc(F)cc2)n1,0%
13,CC(=O)Nc1nc(C(=O)Nc2cccc(-c3cccc(-c4nc5c(C)cccc5[nH]4)c3)c2)cs1,-2%
14,O=C(Nc1ccc(-c2csc3nccn23)cc1)c1ccc(Cl)cc1,-5%
15,CN(CC(=O)Nc1ccc(F)cc1)C(=O)c1ccc(-c2ccc(F)cc2)o1,-2%
16,Cc1ccc(-c2cnc(N)c3cc(-c4ccnc(N)n4)ccc23)cc1,-5%
17,CCNc1cc(C(=O)N[C@@H](Cc2ccccc2)[C@H](O)CNCCc2cccc3ccccc23)cc(N2CCCC2=O)c1,3%
18,Nc1cc(-c2cccc(Cl)c2)nn1-c1ccnc2cc(Cl)ccc12,-2%
19,Cc1cccc(CNc2nccc3[nH]c4ccccc4c23)c1,0%
20,COc1ccccc1CCCON1C(N)=NC(N)=NC1(C)C,-1%

row,SMILES,inhibition
1,CC1CCC(NC(=O)c2nn(-c3ccc(Cl)cc3)c(=O)c3ccccc23)CC1 (stereo not given),-3%
2,CC1(C)N=C(N)N=C(N)N1c1cc(Cl)c(Cl)cc1Cl,1%
3,COc1cccc(-c2cc(C(=O)Nc3ccc4nc(-c5ccccc5)[nH]c4c3)[nH]n2)c1,2%
4,Cc1cc(NCC(c2ccccc2)c2ccccc2)nc(NCC2CCCCC2)n1,3%
5,C=CCc1cc(OC)ccc1OCCCOc1c(C)nc(N)nc1N,-2%
6,Cc1c(-c2ccc(C(=O)NC3CC(C)(C)NC(C)(C)C3)cc2)[nH]c2cc(Cl)c(Cl)cc12,0%
7,CC(C)NCc1ccc(-c2ccc(NC(=O)c3ccc(Cl)cc3)cc2)cc1,3%
8,CN1CCN(c2cccc(-c3nnc(-c4ccc(OCC(=O)NCc5cccc(C(F)(F)F)c5)c([N+](=O)[O-])c4)o3)c2)CC1,2%
9,N#Cc1ccc(CN2CCC(Oc3ccc(NC(=O)c4cccs4)cc3Cl)C2)cc1 (stereo not given),-2%
10,COc1ccc(NC(=O)CSc2nc(-c3ccccc3Cl)ns2)cc1OC,-2%
11,CCNc1cc(C(=O)N[C@@H](Cc2ccccc2)[C@H](O)CNC2(C(C)C)CCC2)cc(N2CCCCS2(=O)=O)c1,-2%
12,COc1ccc(-c2c3c(=O)n(C)c(=O)n(C)c3c3nnc4ccccc4n23)cc1,-2%
13,COc1ccc(NC(=O)c2cn(-c3ccc(C(C)(C)C)cc3)nc2C)cc1N1CCN(C)CC1,0%
14,Cc1cc(NN=Cc2ccccc2F)c2cc(C(F)(F)F)ccc2n1,2%
15,COc1ccc2nccc([C@@H](O)CN3CCC(NCCOc4ccc(F)cc4Cl)CC3)c2c1,3%
16,O=[N+]([O-])c1ccc(Oc2ccccc2CNCC2CCN(CC3CCCCC3)CC2)cc1,-2%
17,COc1ccc(Cl)cc1N1CCN(CCCNC(=O)c2ccc(-c3nc4cc(Cl)c(C)cc4[nH]3)c(F)c2)CC1,-6%
18,c1csc(-c2nc(NCC3CCCO3)ncc2-c2ccsc2)n1 (stereo not given),1%
19,CCOc1ccc(C(C)NC(=O)C2COc3ccccc3O2)cc1OCC (stereo not given),1%
20,CC1(C)N=C(N)N=C(N)N1OCCCOc1cc(Cl)cc(Cl)c1,0%

# Source: PubChem BioAssay
